Source: PubChem (National Center for Advancing Translational Sciences (NCATS))
D2 PAM-1: HTS Assay for Positive Allosteric Modulators of the Human D2 Dopamine Receptor: Primary Screen for Potentiators | HEK293 T-REx D2, calcium flux, EC20 dopamine potentiation | potentiation, % at 10 µM | 340,000 tested, 0.34% active;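 active = potentiation over 3 SD above the plate norm, cut at about 30% in these data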
Target sequence (P14416 whole entry, looked up): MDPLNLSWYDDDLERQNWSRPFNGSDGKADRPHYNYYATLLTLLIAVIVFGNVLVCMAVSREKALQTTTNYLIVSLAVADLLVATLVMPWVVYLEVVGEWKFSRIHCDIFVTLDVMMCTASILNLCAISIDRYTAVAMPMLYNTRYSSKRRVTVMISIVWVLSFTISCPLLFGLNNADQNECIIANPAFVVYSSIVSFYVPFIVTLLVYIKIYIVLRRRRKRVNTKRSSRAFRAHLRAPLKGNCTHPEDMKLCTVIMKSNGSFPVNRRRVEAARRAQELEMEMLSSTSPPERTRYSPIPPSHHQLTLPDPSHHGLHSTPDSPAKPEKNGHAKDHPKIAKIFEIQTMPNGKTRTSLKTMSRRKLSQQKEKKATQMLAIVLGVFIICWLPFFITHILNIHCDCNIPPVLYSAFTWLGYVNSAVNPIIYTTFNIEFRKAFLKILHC
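Primary screen. Calcium kinetics in induced HEK293 T-REx D2 cells: compound pre-addition 180 s, EC20 dopamine, 180 s more.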
D2 ag-1: HTS Assay for Allosteric Agonists of the Human D2 Dopamine Receptor: Primary Screen for Agonists; HEK293 T-REx D2 cells, calcium flux agonist mode; 340,000 tested, 0.53% active; activation, % at 2 µM; AID 485358, 2010; D(2) dopamine receptor (Homo sapiens), P14416;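 active = activation over 3 SD above normal in the single-dose calcium agonist read, cut at about 30% in these data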
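In this primary screen, compounds producing a positive calcium signal within 180 s of addition to tetracycline-induced, force-coupled HEK293 Trex D2 cells are flagged; cells are dye-loaded with a no-wash calcium kit beforehand.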
D2 ag-2: Beta-Arrestin HTS for Positive Allosteric Modulators of the Human D2 Dopamine Receptor: Agonists; DiscoveRx PathHunter D2 beta-arrestin, luminescence, 90 min; 100% = 57 uM dopamine signal; D(2) dopamine receptor (Homo sapiens), P14416; AID 624465, 2012; 360,000 tested, 0.084% active; activation, % (concentration not given with the values); in the data active = activation above about 40%; inconclusive = between about 15% and that limit
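DiscoveRx PathHunter D2 beta-arrestin cells (2,100/well) attached overnight, then compound-stimulated 90 min at 37 C in HBSS/10 mM HEPES/0.1% Tween-20 buffer; beta-galactosidase complementation read by luminescence after 1 h at ambient temperature. Dopamine 57 uM final (EC100) as control.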
D2 antag: HTS Assay for Allosteric Antagonists of the Human D2 Dopamine Receptor: Primary Screen for Antagonists | inhibition, % at 10 µM | 340,000 tested, 2% active | HEK293 TREx D2 cells, calcium flux, dopamine EC80 | D(2) dopamine receptor (Homo sapiens), P14416; in the data active = inhibition above about 30%; inactive = below that, where a call was filed
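Compounds are added to dye-loaded, induced HEK293 T-REx cells coupled to calcium release via D2; after a 3 min kinetic read an EC80 dopamine stimulus is given and fluorescence is recorded for 3 more min.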
D2 PAM-2: Beta-Arrestin HTS for Positive Allosteric Modulators of the Human D2 Dopamine Receptor: Potentiators | D(2) dopamine receptor (Homo sapiens), P14416 | DiscoveRx D2 beta-arrestin cells, luminescence, 90 min; 100% = 57 uM dopamine signal | potentiation, % (concentration not given with the values) | 360,000 tested, 0.23% active; in the data active = potentiation above about 50%; inconclusive = mostly about 30% to 49%
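PathHunter beta-arrestin assay in DiscoveRx D2 cells. Compounds were added with an EC20 of dopamine (50 nM final) for 90 min at 37 deg C. Luminescence was read 1 h after detection reagent, with 57 uM dopamine as the EC100 control.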
Large screens that a line does not name were inactive. The list is not random: actives were taken first. Their share in the collection is about 2.4%.

CC(C)c1ccc2nc(N)sc2c1	none
O=C(Cc1ccc(NC(=O)C2CCCN(C(=O)C3CCCCC3)C2)cc1)Nc1ccc(C(=O)N2CCOCC2)cc1 (configuration not stated)	none (no result: D2 PAM-1, D2 ag-1, D2 antag)
COc1ccc(NC(=O)CSc2oc(-c3ccco3)nc2S(=O)(=O)c2ccc(Br)cc2)c(OC)c1	none (no result: D2 ag-2, D2 antag, D2 PAM-2)
C=CCNC(=O)c1oc2ccc(S(=O)(=O)N3CCC4(CC3)OCCO4)cc2c1C	D2 PAM-1 33
COc1ccccc1/C=C/C(=O)NCC(=O)N/N=C/c1cc(Br)ccc1OC	D2 antag 64
O=C(CCN1C(=O)S/C(=C\c2ccccc2)C1=O)N1CCCCC1	D2 antag 35
Cc1cnc(CN(C)C(=O)C2CCC(=O)N(CCc3ccc(Cl)cc3)C2)[nH]1 (configuration not stated)	none (no result: D2 PAM-1, D2 ag-1, D2 antag)
O=C(COc1cccc(C(F)(F)F)c1)NNC(=O)Cc1ccc(S(=O)(=O)N2CCOCC2)s1	none
CC1CCCN(CCCNC(=O)c2ccc3c(c2)N(Cc2cccc(Cl)c2)C(=O)c2ccccc2S3(=O)=O)C1 (configuration not stated)	none (no result: D2 ag-2, D2 antag, D2 PAM-2)
O=S1(=O)CCOC[C@H](CC2CCCCC2)N1Cc1cccc(Cl)c1	none
Cc1cn2c(=O)c(S(=O)(=O)NCc3ccc(F)cc3)c(C)nc2s1	none (no result: D2 ag-2, D2 antag, D2 PAM-2)
CN1/C(=C\C=C2/SC(=S)N(CC(=O)O)C2=O)C(C)(C)c2ccccc21	D2 ag-1 97
Cc1cc(C)c2c(=O)n(CC(=O)NCCCN3CCOCC3)sc2n1	none
CC(=O)c1ccc(N2CCN(C(=O)c3cc4ccc5cccnc5c4[nH]3)CC2)cc1	none (no result: D2 ag-2, D2 antag, D2 PAM-2)
Oc1ccccc1NCC(O)Cn1ccc2ccccc21 (configuration not stated)	D2 PAM-2 58
Cc1ccc(CSCCC(=O)NCc2ccc(F)cc2Cl)cc1	none (no result: D2 ag-2, D2 antag, D2 PAM-2)
O=C(CN1CCc2ccccc21)NC(=O)NC1CCCCC1	D2 antag 32.6
O=C(Nc1ccccc1)/C(=C/c1ccccc1)NC(=O)c1ccco1	D2 antag 30
O=C(CSc1nc(O)c(Cc2ccccc2)c(=O)[nH]1)N1CCOCC1	none
CC(Oc1ccc(Br)cc1)C(=O)O/N=C(\N)c1ccncc1 (configuration not stated)	none
COc1ccc(Br)cc1/C=C/C(=O)Nc1ccc(C)cc1	D2 antag 74
COc1ccc(OC)c(NC(=O)c2cc(-c3ccc(C)cc3O)n[nH]2)c1	D2 antag 32
Cc1ccccc1OCC(=O)N/N=C/c1cccc(Oc2ccc([N+](=O)[O-])cc2[N+](=O)[O-])c1	D2 PAM-2 55
O=C(CSc1nc2c(c(=O)[nH]1)CN(Cc1ccc(F)cc1)CC2)Nc1cccc(C(F)(F)F)c1	none (no result: D2 PAM-1, D2 ag-2, D2 antag, D2 PAM-2)
CCOC(=O)CC1C(=O)NCCN1C(=O)c1ccc(C)cc1 (configuration not stated)	none
Cc1cc2nc(CCN(C(=S)NCC(C)C)C3CCCC3)[nH]c2cc1C	none
CC(C)Oc1ccc(S(=O)(=O)N2CCCCC2)cc1NC(=O)CN1CCCC1c1cccs1 (configuration not stated)	D2 antag 33
COc1cc(OC)c(Nc2ncnc3onc(-c4cccc(Cl)c4)c23)cc1Cl	none (no result: D2 ag-2, D2 antag, D2 PAM-2)
COc1ccccc1CNCC(=O)NCc1ccc(C)cc1	D2 antag 52
COC(=O)c1ccccc1NC(=O)CSc1nnc(-c2cccnc2)o1	none (no result: D2 PAM-1)
Cc1cccc(N(Cc2ccccc2)C(=O)c2ccc(F)c(S(=O)(=O)N3CCOCC3)c2)c1	none
CCOc1cc(/C=N/NC(=O)c2nnn(-c3nonc3N)c2C)ccc1OCc1cccc(F)c1	D2 PAM-1 55
Cc1ccc2c(c1)C1CN(C)CCC1N2S(=O)(=O)c1ccc(C#N)cc1 (configuration not stated)	D2 antag 40
CC1CCCCC1NC(=O)Cn1cccc1C(=O)c1ccccc1 (configuration not stated)	D2 PAM-1 35
Cc1ccc(S(=O)(=O)N(C(=O)c2ccco2)c2cc3sc(=O)oc3c3ccccc23)cc1	D2 ag-2 inconclusive, D2 PAM-2 63
CCc1nnc(SCC(=O)Nc2ccc(Cl)cc2F)c2cc3occc3n12	none (no result: D2 ag-2, D2 antag, D2 PAM-2)
O=C(C1CCN(c2ncnc3c2nc2n3CCCCC2)CC1)N1CCCCC1	D2 ag-1 34.8
COc1ccc(OC)c(NCc2nnc(-c3ccccc3)o2)c1	none
O=C(COc1ccccc1Cl)Nc1ccc(C(=O)O)cc1NC(=O)COc1ccccc1Cl	none
C/C(=N\OC(=O)c1ccccc1F)c1nccs1	D2 PAM-1 40.7
O=C(N/N=C/c1cn(-c2ccccc2)nc1-c1cc2ccccc2o1)c1c[nH]c2ccccc12	D2 antag 34
COc1cc(C2=NOC(C(=O)Nc3ccc(C)cc3)C2)cc(OC)c1OC (configuration not stated)	D2 antag 57
N#CCCN1CCN(S(=O)(=O)c2cc(Cl)ccc2Cl)CC1	D2 PAM-1 37.2
CC(C)N(Cc1ccccc1)C(=O)CC(=O)N(Cc1ccccc1)C(C)C	D2 PAM-1 35.1
CCN(CC)CC(O)CN1c2ccccc2Sc2ccccc21 (configuration not stated)	none
CNc1snc(C)c1C(=O)OCC(=O)N(C)c1ccccc1	none
CC(=O)Oc1c(Cl)cc(N(C(C)=O)S(=O)(=O)c2ccccc2)c2ccccc12	none (no result: D2 PAM-1, D2 ag-1, D2 antag)
COc1ccc(-c2ccc(-c3nnc(Cc4ccc(OC)c(OC)c4)o3)cc2)cc1	D2 antag 30
CC(O)CNCCCOc1ccc(Cl)cc1C(C)(C)C (configuration not stated)	none
CCOc1ccc2nc(N(Cc3cccnc3)C(=O)c3ccco3)sc2c1	none (no result: D2 ag-1, D2 ag-2, D2 antag, D2 PAM-2)
COc1cccc(NC(=O)N(C)C[C@H]2OCc3cn(nn3)CCCC(=O)N([C@@H](C)CO)C[C@@H]2C)c1	none (no result: D2 PAM-1, D2 ag-1, D2 antag)
CC(NC(=O)[C@H](C)NC(=O)c1ccco1)c1ccc(S(N)(=O)=O)cc1 (some centres not stated)	none
O=C(C1CC1)N1CCc2cc(Br)cc(S(=O)(=O)N3CCCCCC3)c21	none
COc1ccccc1-c1ccc(/C=C2\C=CC(=O)O2)o1	D2 ag-1 66
CCOC(=O)c1ccccc1NC(=O)C1CC(=O)N(C2CCCCC2)C1 (configuration not stated)	D2 antag 41
CCCOc1ccc(C(=O)NNC(=S)NC(=O)c2ccccc2)cc1	D2 ag-1 45
